# According to PubChem BioAssay (EPA / NIEHS):
# Results filed as inconclusive are left out. Calls of active or inactive are those of the source. Rule for the calls: active = hit-call score of the fitted dose curve at least 0.9, where 1 is the maximum; inconclusive = response in the unintended direction; inactive = score below 0.9.
# How the values were obtained:
# [1] = target: rat Glutamate, AMPA Site (AMPA), Gria1 (gene 50592) (UniProt P19490); experiment: NVS_LGIC_rAMPA: NovaScreen (NVS) Ligand-Gated Ion Channel Assay for rat Glutamate, AMPA Site (AMPA) (AID 2283324)
# Chain of rat Glutamate, AMPA Site (AMPA), Gria1 (gene 50592) (P19490 whole entry, looked up): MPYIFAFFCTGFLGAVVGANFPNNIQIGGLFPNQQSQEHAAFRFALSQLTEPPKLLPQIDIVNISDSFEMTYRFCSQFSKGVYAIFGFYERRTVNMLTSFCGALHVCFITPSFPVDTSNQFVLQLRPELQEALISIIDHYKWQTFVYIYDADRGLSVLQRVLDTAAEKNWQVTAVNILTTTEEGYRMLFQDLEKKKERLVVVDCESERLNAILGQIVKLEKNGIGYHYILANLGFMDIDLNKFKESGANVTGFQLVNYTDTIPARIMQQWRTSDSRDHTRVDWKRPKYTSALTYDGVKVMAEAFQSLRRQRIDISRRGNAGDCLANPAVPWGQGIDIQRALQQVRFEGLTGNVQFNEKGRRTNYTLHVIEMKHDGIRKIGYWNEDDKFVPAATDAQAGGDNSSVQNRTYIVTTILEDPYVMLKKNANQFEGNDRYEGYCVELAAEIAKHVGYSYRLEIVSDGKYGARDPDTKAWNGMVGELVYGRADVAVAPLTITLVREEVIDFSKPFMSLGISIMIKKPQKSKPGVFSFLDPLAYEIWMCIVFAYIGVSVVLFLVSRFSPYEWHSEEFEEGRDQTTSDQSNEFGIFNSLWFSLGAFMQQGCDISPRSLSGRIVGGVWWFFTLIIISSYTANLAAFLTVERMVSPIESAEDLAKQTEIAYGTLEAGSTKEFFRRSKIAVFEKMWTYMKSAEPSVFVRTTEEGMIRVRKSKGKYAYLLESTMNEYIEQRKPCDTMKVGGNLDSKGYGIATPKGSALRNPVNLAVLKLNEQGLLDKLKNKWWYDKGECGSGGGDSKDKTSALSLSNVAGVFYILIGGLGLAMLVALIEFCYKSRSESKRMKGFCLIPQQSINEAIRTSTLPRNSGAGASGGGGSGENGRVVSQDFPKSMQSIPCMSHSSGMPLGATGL
# How it was run: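 Screening at 25 uM in duplicate preceded concentration series reaching 50 uM for qualifying compounds. Radioligand displacement on rat forebrain membranes, 1 h, filter-based scintillation readout; reduced binding relative to DMSO.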
# [2] = target: rat Glutamate, NMDA Agonist Site (GluNMDA), Grin1 (gene 24408) (UniProt P35439); experiment: NVS_LGIC_rGluNMDA_Agonist: NovaScreen (NVS) Ligand-Gated Ion Channel Assay for rat Glutamate, NMDA Agonist Site (GluNMDA) (AID 2283327)
# How it was run: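 Radioligand displacement at the agonist site on rat forebrain membrane preparations, read by filter scintillation after 1 h. Chemicals were first run at 25 uM in duplicate; those passing threshold were titrated to a 50 uM maximum.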
# [3] = target: rat Peripheral-type Benzodiazepine Receptor (PBR), Tspo (gene 24230) (UniProt P16257); experiment: NVS_MP_rPBR: NovaScreen (NVS) Membrane Protein Assay for rat Peripheral-type Benzodiazepine Receptor (PBR) (AID 2283335)
# Chain of rat Peripheral-type Benzodiazepine Receptor (PBR), Tspo (gene 24230) (P16257 whole entry, looked up): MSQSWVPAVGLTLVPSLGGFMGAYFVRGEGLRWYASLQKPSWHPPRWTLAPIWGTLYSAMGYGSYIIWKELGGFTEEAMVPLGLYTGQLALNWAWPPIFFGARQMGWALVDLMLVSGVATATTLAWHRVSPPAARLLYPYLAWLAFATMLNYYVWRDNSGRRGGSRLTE
# How it was run: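 Single-concentration duplicate screening at 25 uM preceded concentration-series retesting of actives. Binding of a specific radioligand to rat kidney membrane PBR was read by filtration radiodetection after 1 h, with plate-wise positive and negative controls.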
# [4] = NVS_IC_rCaBTZCHL: NovaScreen (NVS) Ion Channel Assay for Calcium Channel, Type L, Benzothiazepine Site (CaBTZCHL) (AID 2283337)
# How it was run: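 Rat cortical membrane preparation, cell-free. Radioligand displaced by test chemical; 1.5 h incubation; filtration, scintillation count. DMSO = negative control/baseline. Primary: duplicate, 25 uM; secondary: concentration series.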
# [5] = test system: NCBI gene 100848466; experiment: NVS_NR_bPR: NovaScreen (NVS) Nuclear Receptor Binding Assay for bovine Progextron Receptor (PR) (AID 2283343);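 for AC50: actives lower bound radioligand signal below DMSO meaning displacement of the label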
# How it was run: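 Scintillation counts of bound radioligand were read 18 hours after chemical addition to membranes extracted from bovine uterus. Displacement was scored as loss of signal relative to DMSO controls. Screening began at 25 uM in duplicate.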
# [6] = target: human Serotonin, 5-Hydroxytryptamine Receptor 3 (5HT3), HTR3A (gene 3359) (UniProt P46098); experiment: NVS_LGIC_h5HT3: NovaScreen (NVS) Ligand-Gated Ion Channel Assay for human Serotonin, 5-Hydroxytryptamine Receptor 3 (5HT3) (AID 2283325)
# Chain of human Serotonin, 5-Hydroxytryptamine Receptor 3 (5HT3), HTR3A (gene 3359) (P46098 whole entry, looked up): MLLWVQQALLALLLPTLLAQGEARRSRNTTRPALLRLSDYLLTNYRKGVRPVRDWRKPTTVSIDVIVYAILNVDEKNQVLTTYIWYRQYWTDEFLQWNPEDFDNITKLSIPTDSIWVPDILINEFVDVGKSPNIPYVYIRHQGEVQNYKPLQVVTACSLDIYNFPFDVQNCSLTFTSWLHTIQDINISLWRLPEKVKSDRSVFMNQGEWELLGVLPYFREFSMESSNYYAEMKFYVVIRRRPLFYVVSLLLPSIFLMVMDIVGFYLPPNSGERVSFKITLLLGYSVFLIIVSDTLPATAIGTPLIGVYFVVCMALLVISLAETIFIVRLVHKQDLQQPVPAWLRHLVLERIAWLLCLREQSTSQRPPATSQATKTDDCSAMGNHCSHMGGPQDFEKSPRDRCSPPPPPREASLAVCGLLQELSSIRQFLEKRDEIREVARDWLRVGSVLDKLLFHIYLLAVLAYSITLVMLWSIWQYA
# How it was run: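 Initially tested at 25 uM in duplicate, then up to 50 uM in concentration-response for actives, compounds competed with a radioligand for HEK293-derived human 5-HT3 receptor. Bound counts were measured by filtration and scintillation at 1 h; loss of signal versus DMSO.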
# [7] = target: human Peripheral-type Benzodiazepine Receptor (PBR), TSPO (gene 706) (UniProt P30536); experiment: NVS_MP_hPBR: NovaScreen (NVS) Membrane Protein Assay for human Peripheral-type Benzodiazepine Receptor (PBR) (AID 2283331);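 note: hits reduce radioligand binding relative to DMSO baseline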
# Chain of human Peripheral-type Benzodiazepine Receptor (PBR), TSPO (gene 706) (P30536 whole entry, looked up): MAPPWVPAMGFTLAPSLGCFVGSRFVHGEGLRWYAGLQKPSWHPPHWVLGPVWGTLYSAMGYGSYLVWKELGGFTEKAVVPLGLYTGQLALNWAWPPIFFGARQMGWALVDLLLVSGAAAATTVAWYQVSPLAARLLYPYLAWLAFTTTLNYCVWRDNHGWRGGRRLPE
# How it was run: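 Cell-free radioligand displacement, human colonic membranes, 1 h exposure. Filter radiodetection read-out. Single-concentration duplicates (25 uM), then concentration-response for actives; DMSO negative control.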
# [8] = target: Voltage-gated inwardly rectifying potassium channel KCNH2 (Homo sapiens) (UniProt Q12809); experiment: NVS_IC_hKhERGCh: NovaScreen (NVS) Ion Channel Assay for human Potassium Channel ERG (KhERGCh) (AID 2283333)
# Chain of Voltage-gated inwardly rectifying potassium channel KCNH2 (Homo sapiens) (Q12809 whole entry, looked up): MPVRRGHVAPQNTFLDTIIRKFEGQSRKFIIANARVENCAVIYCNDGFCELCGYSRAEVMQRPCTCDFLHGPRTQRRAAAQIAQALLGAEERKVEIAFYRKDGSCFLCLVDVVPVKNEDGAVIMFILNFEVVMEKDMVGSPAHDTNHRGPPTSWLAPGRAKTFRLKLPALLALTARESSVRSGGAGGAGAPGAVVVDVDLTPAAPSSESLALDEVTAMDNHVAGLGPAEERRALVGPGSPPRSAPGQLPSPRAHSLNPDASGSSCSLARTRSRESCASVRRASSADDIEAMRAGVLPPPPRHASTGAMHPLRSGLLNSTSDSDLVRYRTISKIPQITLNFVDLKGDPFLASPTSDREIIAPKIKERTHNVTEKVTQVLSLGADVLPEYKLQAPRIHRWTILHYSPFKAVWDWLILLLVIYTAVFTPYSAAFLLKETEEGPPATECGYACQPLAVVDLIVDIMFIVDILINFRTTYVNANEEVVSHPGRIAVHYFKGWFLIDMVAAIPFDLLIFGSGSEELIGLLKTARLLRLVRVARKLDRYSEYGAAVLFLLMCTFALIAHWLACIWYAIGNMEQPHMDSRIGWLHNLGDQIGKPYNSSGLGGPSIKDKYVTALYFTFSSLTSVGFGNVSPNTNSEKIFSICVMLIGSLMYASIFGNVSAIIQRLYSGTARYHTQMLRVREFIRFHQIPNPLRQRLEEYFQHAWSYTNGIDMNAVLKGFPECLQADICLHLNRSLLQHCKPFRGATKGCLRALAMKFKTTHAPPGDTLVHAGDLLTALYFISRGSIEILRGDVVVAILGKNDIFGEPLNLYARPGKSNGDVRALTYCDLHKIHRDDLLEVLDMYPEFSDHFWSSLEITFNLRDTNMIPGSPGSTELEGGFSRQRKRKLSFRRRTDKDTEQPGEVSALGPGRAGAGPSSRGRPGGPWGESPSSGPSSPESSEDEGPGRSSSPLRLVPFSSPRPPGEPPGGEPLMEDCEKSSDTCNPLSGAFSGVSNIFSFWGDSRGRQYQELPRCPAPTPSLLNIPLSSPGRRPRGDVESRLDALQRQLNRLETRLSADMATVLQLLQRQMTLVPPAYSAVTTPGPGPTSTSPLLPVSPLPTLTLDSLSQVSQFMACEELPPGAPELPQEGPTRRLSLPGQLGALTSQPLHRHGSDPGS
# How it was run: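 Membranes from CHO cells expressing human ERG; displacement of radioligand measured by filtration and scintillation after 0.75 h. Single-concentration duplicate screen at 25 uM, then concentration-response for actives; DMSO baseline.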
# [9] = test system: guinea pig Histamine Receptor (H2), gene 100729734; experiment: NVS_GPCR_gH2: NovaScreen (NVS) G Protein-Coupled Receptor Assay for guinea pig Histamine Receptor (H2) (AID 2283342)
# How it was run: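 Guinea pig striatal membrane preparation with specific radioligand; bound counts measured by filtration and scintillation 1 h post-dosing, DMSO as baseline. Chemicals passing a 25 uM duplicate screen were titrated to a 50 uM maximum.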
# [10] = target: bovine Estrogen Receptor (ER), ESR1 (gene 407238) (UniProt P49884); experiment: NVS_NR_bER: NovaScreen (NVS) Nuclear Receptor Binding Assay for bovine Estrogen Receptor (ER) (AID 2283345);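 note: actives lower the bound radioligand count which means they displace the ER ligand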
# Chain of bovine Estrogen Receptor (ER), ESR1 (gene 407238) (P49884 whole entry, looked up): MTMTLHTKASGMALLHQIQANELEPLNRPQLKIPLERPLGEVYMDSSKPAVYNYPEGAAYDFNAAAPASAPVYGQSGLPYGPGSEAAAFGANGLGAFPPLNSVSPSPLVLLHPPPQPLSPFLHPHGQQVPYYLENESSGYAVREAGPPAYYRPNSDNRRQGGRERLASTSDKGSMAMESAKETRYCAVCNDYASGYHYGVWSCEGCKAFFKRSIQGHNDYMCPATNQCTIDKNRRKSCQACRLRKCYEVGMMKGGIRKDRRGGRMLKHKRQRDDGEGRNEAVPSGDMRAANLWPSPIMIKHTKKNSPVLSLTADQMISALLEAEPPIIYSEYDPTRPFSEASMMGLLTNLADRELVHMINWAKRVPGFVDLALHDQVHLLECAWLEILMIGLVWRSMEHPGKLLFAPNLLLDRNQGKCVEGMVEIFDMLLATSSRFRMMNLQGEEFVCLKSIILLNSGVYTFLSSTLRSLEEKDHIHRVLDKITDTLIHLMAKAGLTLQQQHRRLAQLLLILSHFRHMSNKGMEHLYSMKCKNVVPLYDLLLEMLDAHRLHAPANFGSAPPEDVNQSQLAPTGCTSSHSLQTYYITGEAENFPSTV
# How it was run: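 Displacement of a radioligand from estrogen receptor in bovine uterine membrane preparations; scintillation signal taken at 18 hours, DMSO as baseline. Single-concentration duplicates (25 uM) preceded concentration-response follow-up of actives.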
# [11] = target: rat Thyrotropin Releasing Hormone Receptor (TRH), Trhr (gene 25570) (UniProt Q01717); experiment: NVS_GPCR_rTRH: NovaScreen (NVS) G Protein-Coupled Receptor Assay for rat Thyrotropin Releasing Hormone Receptor (TRH) (AID 2283329);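 note: hit means lower bound tracer signal versus DMSO baseline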
# Chain of rat Thyrotropin Releasing Hormone Receptor (TRH), Trhr (gene 25570) (Q01717 whole entry, looked up): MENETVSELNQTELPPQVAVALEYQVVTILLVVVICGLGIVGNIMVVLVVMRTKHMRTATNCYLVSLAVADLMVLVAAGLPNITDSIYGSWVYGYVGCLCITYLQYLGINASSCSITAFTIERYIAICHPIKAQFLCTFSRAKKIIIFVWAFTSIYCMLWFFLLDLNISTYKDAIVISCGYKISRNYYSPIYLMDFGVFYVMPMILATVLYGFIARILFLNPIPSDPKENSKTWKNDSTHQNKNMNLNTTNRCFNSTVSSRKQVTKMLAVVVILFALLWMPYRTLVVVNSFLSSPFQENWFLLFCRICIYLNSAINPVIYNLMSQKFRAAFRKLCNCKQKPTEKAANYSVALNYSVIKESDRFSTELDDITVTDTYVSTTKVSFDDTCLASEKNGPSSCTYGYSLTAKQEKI
# How it was run: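 Competitive radioligand binding on rat forebrain membrane preparations, with filtration and scintillation readout after 4 h. Primary testing in duplicate at 25 uM; actives confirmed in concentration-response. DMSO defined baseline.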
# [12] = target: human Constitutive Androstane Receptor (CAR), NR1I3 (gene 9970) (UniProt Q14994); experiment: NVS_NR_hCAR_Antagonist: NovaScreen (NVS) Nuclear Receptor Binding Assay for human Constitutive Androstane Receptor Antagonism (CAR) (AID 2283344)
# How it was run: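 Single 25 uM duplicate primary screen, with concentration-series follow-up on actives. Cell-free binding format run in antagonist mode, TR-FRET signal taken 1 h post-dose; activity is signal loss relative to DMSO.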
# [13] = target: rat Gamma-Aminobutyric Acid Type A Receptor, Non-Selective (GABAR-NonSelective), Gabra1 (gene 29705) (UniProt P62813); experiment: NVS_LGIC_rGABAR_NonSelective: NovaScreen (NVS) Ligand-Gated Ion Channel Assay for rat Gamma-Aminobutyric Acid Type A Receptor, Non-Selective (GABAR-NonSelective) (AID 2283326)
# Chain of rat Gamma-Aminobutyric Acid Type A Receptor, Non-Selective (GABAR-NonSelective), Gabra1 (gene 29705) (P62813 whole entry, looked up): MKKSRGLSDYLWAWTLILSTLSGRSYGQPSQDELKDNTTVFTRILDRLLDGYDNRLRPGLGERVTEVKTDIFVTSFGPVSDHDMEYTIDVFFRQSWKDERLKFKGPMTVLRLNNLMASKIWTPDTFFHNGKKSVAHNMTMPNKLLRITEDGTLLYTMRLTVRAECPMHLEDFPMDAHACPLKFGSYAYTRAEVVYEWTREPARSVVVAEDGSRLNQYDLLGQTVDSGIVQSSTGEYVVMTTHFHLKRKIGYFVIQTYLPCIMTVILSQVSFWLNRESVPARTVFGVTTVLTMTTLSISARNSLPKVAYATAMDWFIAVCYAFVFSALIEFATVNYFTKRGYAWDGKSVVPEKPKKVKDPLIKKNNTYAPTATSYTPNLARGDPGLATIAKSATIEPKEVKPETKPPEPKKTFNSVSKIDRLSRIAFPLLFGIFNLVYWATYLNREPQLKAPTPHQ
# How it was run: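 Compounds were first screened in duplicate at 25 uM, with actives run as singleton concentration series (max 50 uM). Binding of a radioligand to rat whole-brain GABA-A preparation was measured by filtration and scintillation counting after 1 h, DMSO baseline.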
# [14] = target: bovine Gamma-Aminobutyric Acid Type A Receptor Agonist (GABAR Agonist), GABRA1 (gene 780973) (UniProt P08219); experiment: NVS_LGIC_bGABAR_Agonist: NovaScreen (NVS) Ligand-Gated Ion Channel Assay for bovine Gamma-Aminobutyric Acid Type A Receptor Agonist (GABAR Agonist) (AID 2283338)
# How it was run: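 Radioligand binding to bovine cerebellar membranes in agonist format, read by filter-based scintillation counting after 1 h. Primary screen in duplicate at 25 uM, with actives followed in concentration series. Gain of signal versus DMSO.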
# [15] = target: human Androgen Receptor (AR), AR (gene 367) (UniProt P10275); experiment: NVS_NR_hAR: NovaScreen (NVS) Nuclear Receptor Binding Assay for human Androgen Receptor (AR) (AID 2283332)
# How it was run: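 LnCAP cell-free extract; radioligand displacement read by scintillation counting after 20 h. Primary screen single concentration 25 uM in duplicate, actives then run as concentration series; loss-of-signal fitted relative to DMSO baseline.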
# [16] = target: rat Glycine Receptor, Strychnine-sensitive (GlyRStrySens), Glra1 (gene 25674) (UniProt P07727); experiment: NVS_LGIC_rGlyRStrySens: NovaScreen (NVS) Ligand-Gated Ion Channel Assay for rat Glycine Receptor, Strychnine-sensitive (GlyRStrySens) (AID 2283341)
# Chain of rat Glycine Receptor, Strychnine-sensitive (GlyRStrySens), Glra1 (gene 25674) (P07727 whole entry, looked up): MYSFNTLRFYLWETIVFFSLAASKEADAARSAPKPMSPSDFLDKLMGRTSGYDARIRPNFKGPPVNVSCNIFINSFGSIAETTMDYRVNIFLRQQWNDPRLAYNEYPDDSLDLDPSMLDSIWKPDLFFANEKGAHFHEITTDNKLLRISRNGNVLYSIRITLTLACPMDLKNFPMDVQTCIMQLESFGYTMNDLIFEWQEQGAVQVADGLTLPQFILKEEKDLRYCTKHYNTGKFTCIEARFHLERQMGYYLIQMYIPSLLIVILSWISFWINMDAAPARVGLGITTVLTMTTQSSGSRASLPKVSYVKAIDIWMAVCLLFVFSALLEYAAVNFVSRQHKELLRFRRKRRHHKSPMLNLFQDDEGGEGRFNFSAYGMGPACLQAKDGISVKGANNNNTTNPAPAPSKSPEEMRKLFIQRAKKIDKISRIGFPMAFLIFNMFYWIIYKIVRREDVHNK
# How it was run: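 Radioligand displacement on rat spinal cord membranes, 1 hr, filter scintillation read-out. Single-concentration duplicate screen at 25 uM; chemicals meeting threshold (e.g., 30% inhibition) rerun in concentration-response up to 50 uM. Loss of binding fitted versus DMSO.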
smiles,measurement,setting,value
CN(C[C@@H](CC[N+]12CCC(C3CCCCC3)(CC1)CC2)c1ccc(Cl)c(Cl)c1)C(=O)c1cc(C(F)(F)F)cc(C(F)(F)F)c1,outcome,[1],inactive
same,AC50,[2],38.2 µM (active)
same,AC50,[3],2.4 µM (active)
same,AC50,[4],1.48 µM (active)
same,AC50,[5],41.5 µM (active)
CN(C)c1ccc(C(=C2C=CC(=[N+](C)C)C=C2)c2ccc(N(C)C)cc2)cc1,outcome,[1],inactive
same,AC50,[6],16.7 µM (active)
same,AC50,[7],1.4 µM (active)
same,AC50,[8],5.33 µM (active)
same,AC50,[3],5.36 µM (active)
same,AC50,[4],5.44 µM (active)
same,AC50,[9],0.827 µM (active)
same,AC50,[5],4.43 µM (active)
same,outcome,[10],inactive
CC[C@@H]1C[C@H](N(Cc2cc(C(F)(F)F)cc(C(F)(F)F)c2)C(C)=O)c2cc(C(F)(F)F)ccc2N1C(=O)OC(C)C,outcome,[7],inactive
Cc1oc2c(NC(=O)c3c(Cl)cccc3Cl)cccc2c1C(C)(C)O,outcome,[11],inactive
same,AC50,[7],1.26 µM (active)
same,AC50,[3],2.5 µM (active)
same,AC50,[12],34.6 µM (active)
Cc1cc2c(cc1C(F)(F)F)N(C(=O)Nc1ccc(Oc3cccnc3C)nc1)CC2,AC50,[13],8.52 µM (active)
same,outcome,[10],inactive
CCOC(=O)O[C@H](C)OC(=O)c1ccc2c(c1)cc(C(=O)NC1CCN(C(C)C)CC1)n2Cc1cc(-c2ccc(Cl)s2)on1,outcome,[6],inactive
same,AC50,[8],0.925 µM (active)
same,AC50,[4],9.12 µM (active)
same,AC50,[14],11.8 µM (active)
same,AC50,[9],13.3 µM (active)
O=CCCCC=O,outcome,[10],inactive
Cc1ccc2oc(CN(Cc3ccccc3)C(=O)Nc3c(F)cc(F)cc3F)c(-c3ccc(Cl)cc3)c2c1,AC50,[7],2.6 µM (active)
same,AC50,[3],4.2 µM (active)
same,outcome,[5],inactive
CCCOC(=O)c1cc(O)c(O)c(O)c1,outcome,[10],inactive
O=c1c(-c2ccc(O)cc2)coc2cc(O)cc(O)c12,AC50,[7],8.19 µM (active)
same,outcome,[15],inactive
same,outcome,[3],inactive
C[C@]12CC[C@@H]3c4ccc(O)cc4CC[C@H]3[C@@H]1CC[C@H]2O,AC50,[5],0.0988 µM (active)
O=C(O)Cc1cc(I)c(Oc2ccc(O)c(I)c2)c(I)c1,outcome,[16],inactive
CCCCCCCCOC(=O)c1cc(O)c(O)c(O)c1,AC50,[7],0.439 µM (active)
same,AC50,[3],2.82 µM (active)
same,outcome,[5],inactive
same,AC50,[10],36.7 µM (active)
CCCCCCCCCCCO,outcome,[10],inactive
